Reference: publication PMC5540273 (PLoS ONE, 2017)

System: PAK3
Settings: concentration: 1 μM, replicates: in singlicate; n = 1
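Note: KINOMEscan kinase panel screen.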

Compound	%Inh
NS(=O)(=O)c1cccc(-c2ccc3ncc(N4CCOCC4)nc3c2)c1 [GSK1535721]	0%
CN1c2ccc(CNc3ccc(F)cc3)cc2-c2c(cnn2C)S1(=O)=O	0%
Cc1cn2c(=O)cc(N3CCOCC3)nc2n1Cc1cccc(Cl)c1Cl [GSK2334006]	15%
CC(C)(C)n1cnc2c(N)ncnc21 [SKF-97359]	0%
O=c1cc(N2CCOCC2)nc2n(Cc3cccc(F)c3)ccn12 [GSK2297430]	79%
O=C(c1ccc(-c2cc(-c3c[nH]nc3-c3ccccn3)ccn2)cc1)N1CCOCC1 [GW812171]	0%
COc1ccc(Nc2nccc(N3CCC(NC(=O)Nc4cccc(C(C)=O)c4)C3)n2)cc1 (stereo not drawn) [GSK1379731]	0%
Cc1ccc(NC(=O)c2ccnc(N3CCN(C)CC3)c2)cc1-c1ccc(C(=O)NCC2CC2)cc1 [GW775604]	0%
Nc1nccc(-c2c(-c3ccc(F)cc3)ncn2C2CCN(CC(F)(F)F)CC2)n1 [SB-236560]	100%
Cc1nnc(-c2ccc3ncc(-c4ccc(S(C)=O)cc4)n3c2)o1 (stereo not drawn)	0%
CN(C1=C(c2ccccc2)C(=O)NC1=O)c1ccccc1 [SB-334860]	0%
CSc1ccc(-c2cc3ncnc(SCC(=O)O)c3s2)cc1	0%
O=C1Cc2cc(Nc3nc(NCc4cccc(S(=O)(=O)C(F)(F)F)c4)ncc3C(F)(F)F)ccc2N1	1%
Cc1ccc(C(=O)NCC(N)=O)cc1-n1c(C)cc(OCc2ccc(F)cc2F)c(Br)c1=O	37%
CN(C(=O)c1ccc(-c2cc(-c3c[nH]nc3-c3ccccn3)ccn2)cc1)C1CCOCC1 [GW810083]	0%
c1ccc(-c2cc(-c3c[nH]nc3-c3ccccn3)ccn2)cc1 [GW576604]	16%
COc1cc2c(cc1OC[C@@H](O)CO)ncc1c3ccc(C#N)cc3[nH]c21	0%

Compound	%Inh
CCCCCc1nc2c(N)ncnc2n1CCCCC [SKF-97255]	4%
Fc1ccc(-c2ncn(CCCN3CCOCC3)c2-c2cccnc2)cc1 [SB-211743]	0%
Cc1cccc(Cn2ccn3c(=O)cc(N4CCOCC4)nc23)c1 [GSK2297542]	3%
Fc1ccc(-c2nn3c(OCC(F)(F)F)cccc3c2-c2ccncc2)cc1 [GW514784]	0%
COc1cc2c(cc1OCCN1CCN(C)CC1)ncc1c3ccc(C#N)cc3[nH]c21	0%
COc1ccc(COc2cc(-n3cnc4ccccc43)sc2C(N)=O)cc1 [GSK1024304]	1%
O=C(NOCC1CC1)c1ccc(F)c(F)c1Nc1ccc(I)cc1Cl	0%
Cc1c2ccc(N(C)c3ccnc(Nc4cccc(S(N)(=O)=O)c4)n3)cc2nn1Cc1ccccc1.Cl.Cl [GW787226]	28%
O=c1cc(N2CCOCC2)nc2n(Cc3cccc(C(F)(F)F)c3)ccn12 [GSK2297543]	14%
Cc1nnc(-c2ccc(C)c(-c3ccc(C(=O)Nc4ccc(NS(C)(=O)=O)cc4)cc3)c2)o1 [GW702865]	0%
O=C(NCCNc1ccnc(Nc2ccc(F)cc2)n1)c1cc2ccccc2s1 [GSK1379874]	0%
Cc1nnc(-c2ccc3occ(-c4ccc(C(C)O)cc4)c3c2)o1 (stereo not drawn)	23%
CCn1cnc2c(N)ncnc21 [GW345098]	58%
N#Cc1c(N2CCOCC2)sc(-c2ccn[nH]2)c1-c1ccc(Cl)cc1	27%
Cl.Oc1cccc(Nc2ccnc3cc(-c4ccncc4)ccc23)c1 [GW494601]	33%
O=C(NCCNc1ccnc(Nc2ccc(F)cc2)n1)Nc1ccccc1F [GSK1379880]	0%
